Source: PubChem (several laboratories)
VLA-4 inh – inhibition in a human VLA-4 binding assay; P13612; VLA-4 expressing cells, ligand binding flow cytometry; inhibition, % (about 7 µM as worked out from the volumes in the protocol); hit rate 0.2% among 330,000; in the data active = inhibition above about 50%
Target sequence (P13612 whole entry, looked up): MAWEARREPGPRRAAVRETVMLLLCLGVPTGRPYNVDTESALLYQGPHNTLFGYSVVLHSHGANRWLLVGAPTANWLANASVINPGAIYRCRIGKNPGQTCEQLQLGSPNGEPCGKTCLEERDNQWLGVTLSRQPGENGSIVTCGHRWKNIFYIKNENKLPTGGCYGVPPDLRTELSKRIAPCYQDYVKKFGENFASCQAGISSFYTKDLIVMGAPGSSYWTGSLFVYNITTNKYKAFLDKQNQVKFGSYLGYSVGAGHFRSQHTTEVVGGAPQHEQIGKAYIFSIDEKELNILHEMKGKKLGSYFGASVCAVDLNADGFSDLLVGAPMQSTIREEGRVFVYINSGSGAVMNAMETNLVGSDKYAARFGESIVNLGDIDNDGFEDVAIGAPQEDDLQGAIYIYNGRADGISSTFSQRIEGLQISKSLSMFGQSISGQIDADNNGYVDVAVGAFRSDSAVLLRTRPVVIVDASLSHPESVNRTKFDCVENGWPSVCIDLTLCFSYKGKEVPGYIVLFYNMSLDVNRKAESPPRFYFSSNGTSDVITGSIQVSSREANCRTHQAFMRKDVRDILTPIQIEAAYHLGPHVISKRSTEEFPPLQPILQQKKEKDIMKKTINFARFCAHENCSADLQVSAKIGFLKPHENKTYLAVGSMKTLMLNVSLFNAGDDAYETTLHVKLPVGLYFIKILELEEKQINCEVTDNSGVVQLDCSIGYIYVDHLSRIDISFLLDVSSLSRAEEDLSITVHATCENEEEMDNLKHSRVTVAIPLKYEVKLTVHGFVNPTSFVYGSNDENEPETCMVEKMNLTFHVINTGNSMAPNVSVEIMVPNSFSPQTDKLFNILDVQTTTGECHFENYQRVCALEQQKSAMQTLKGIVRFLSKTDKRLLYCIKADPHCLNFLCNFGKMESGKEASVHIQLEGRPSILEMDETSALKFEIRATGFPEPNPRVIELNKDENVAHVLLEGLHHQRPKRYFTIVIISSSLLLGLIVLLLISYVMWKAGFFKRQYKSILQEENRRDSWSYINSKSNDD
JMJD2C inh – blocks human GASC-1 demethylase activity; hit rate 0.069% among 330,000; AID 2099; GST-JMJD2C(1-420) H3K9me3 demethylation, DELFIA europium; inhibition, % at 2.35 µM; Q9H3R0;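 active = more than half of a compound's replicate wells show inhibition beyond 50%, single wells judged on their own value; inconclusive = some, but no more than half, of replicates pass 50% inhibition; inactive = no replicate passes 50% inhibition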;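 also: signal counts dimethyl H3K9 product captured on neutravidin plate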
HTR2A ag – agonists of mouse serotonin 5-HT2A receptor (HTR2A); CHO-K1 mHTR2A beta-arrestin complementation, luminescence; percent of 30 µM serotonin response; hit rate 0.66% among 360,000; AID 624169; activation, % at 7.6 µM;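 active = activation above a run cutoff, the mean activation of all tested compounds plus 3 SD, cut at about 14% in these data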
Granule exo inh – blocks lytic granule exocytosis | TALL-104 LAMP-1 surface exposure, flow cytometry; cells stimulated with thapsigargin and PMA | inhibition, % at 10 µM | hit rate 0.66% among 360,000;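 active = inhibition above about 55%, limit read from the data; inconclusive = no clear call, values can overlap the other calls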
MEX-5 binding – C. elegans MEX-5 TCR-2 RNA binding activity. MEX-5/FITC-TCR2 RNA binding, fluorescence polarization; stronger effect = lower value. activity score (negative = inhibition of binding), % at 10 µM. hit rate 0.38% among 300,000. AID 1832;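 active = inhibition past about -25% in most replicates, and total fluorescence under double the plate's negative control median, limit read from the data; inconclusive = replicates evenly split on the limit, or fluorescence at least double controls; inactive = too little inhibition in most replicates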
V-ATPase pH – yeast V-ATPase proton transport regulation by pHLuorin. AID 504577. S. cerevisiae, pHLuorin cytosolic pH fluorescence. hit rate 0.37% among 350,000. response, % at 10 µM; in the data active = response mostly above about 7.3%, no sharp cut-off; inactive = mostly below about 5.4%; also: actives read high
OPRM1 ag – activates human mu opioid receptor in HTR2A counterscreen. activation, % at 9.3 µM. AID 624380. U2OS OPRM1 beta-arrestin PathHunter, luminescence; DMSO 0%, DAMGO 9.3 µM 100%. shares compounds with HTR2A ag. hit rate 5.3% among 2,300;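 active = mean activation above the mean of DMSO-only wells plus 3 SD, cut at about 0.5% in these data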
HTR2A ag conf – confirmation of mouse HTR2A serotonin receptor agonists; CHO-K1 PathHunter beta-arrestin recruitment, luminescence; DMSO 0%, 30 µM serotonin 100%; activation, % at 7.6 µM; AID 624381; hit rate 19% among 2,300; shares compounds with HTR2A ag;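 active = mean activation across triplicates above the hit threshold derived in the original primary screen, cut at about 15% in these data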
Hits are given with their value; - = inactive; ? = inconclusive; . = no result shown. An excerpt weighted towards active compounds, which were near 2.2% of everything screened.

SMILES | VLA-4 inh | JMJD2C inh | HTR2A ag | Granule exo inh | MEX-5 binding | V-ATPase pH | OPRM1 ag | HTR2A ag conf
C[C@@H]1CN([C@@H](C)CO)C(=O)CCCn2nncc2CO[C@H]1CN(C)C(=O)NC1CCCCC1 | . | . | - | - | . | - | . | .
O=C(COc1cccc2cccnc12)Nc1ccccc1N1CCOCC1 | - | - | - | - | - | - | . | .
COc1cc2c(cc1OC)C(c1ccccc1C(F)(F)F)CC(=O)N2 (stereo not given) | - | - | - | - | - | - | . | .
CCC(c1nnnn1-c1ccc2c(c1)OCCO2)N1CCN(C/C=C/c2ccccc2)CC1 (stereo not given) | . | . | 19.8 | - | . | . | - | 61.9
CN(Cc1ccco1)S(=O)(=O)c1nnc(NC(=O)c2ccccc2Cl)s1 | - | - | 18 | - | - | - | - | -
Cc1cccc(C(=O)N2CCN(Cc3ccc4c(c3)OCO4)CC2)c1 | - | - | 14.8 | - | - | - | - | -
O=c1cc(C(F)(F)F)nc(SCc2cccc3ccccc23)[nH]1 | - | - | 18 | - | - | - | - | -
O=S(=O)(Nc1ncccn1)c1ccc(NC(=S)Nc2ccccc2)cc1 | - | - | - | - | - | - | . | .
COc1ccc(S(=O)(=O)N2CCC(N3CCN(Cc4ccccc4)CC3)CC2)cc1 | - | - | 22.1 | - | - | - | - | 41.5
N=C(N)n1ncc2c1CCCC2=O | . | . | - | - | . | . | . | .
CCCN(CC(=O)Nc1ccc(F)c(F)c1F)C(=O)Cc1ccc(OC)c(S(=O)(=O)N2CCOCC2)c1 | . | . | - | - | . | - | . | .
COC(=O)c1ccn(CSc2cc(Cl)ccc2Cl)n1 | - | - | 21 | - | . | - | 0.6 | -
COc1ccccc1NC(=O)COC(=O)Cc1c[nH]c2ccccc12 | - | - | 15 | - | - | - | - | -
COc1cc2c(cc1OC)C(c1cccc(OC)c1OC)CC(=O)N2 (stereo not given) | - | - | - | - | - | - | . | .
CC(C)(C)OC(=O)NCCc1nnc(SCc2c(Cl)cccc2Cl)o1 | - | - | 15 | - | - | - | - | -
CCn1ccnc1CN(C)C(=O)C1CCC(=O)N(Cc2cccc(C(F)(F)F)c2)C1 (stereo not given) | - | - | 15 | - | - | - | - | -
Cc1ccc(CN2CCN(C(=O)c3ccco3)CC2)cc1 | - | - | 42.8 | - | - | - | - | 120.7
O=C(O)C1=CCNCC1 | - | - | 18 | - | - | - | - | -
c1nc2n(n1)C1=C(CCCC1)C1(CCCCC1)N2 | - | - | - | - | - | - | . | .
CN(Cc1ccccc1)C(=O)C1CCN(S(=O)(=O)c2cccc3nsnc23)CC1 | - | - | - | - | - | - | . | .
OC(c1ccco1)c1nc(-c2ccc(F)c(Cl)c2)cs1 (stereo not given) | . | . | - | - | . | . | . | .
CCOC(=O)CN1CCS(=O)(=O)CC1 | - | - | 16 | - | - | - | - | -
Cc1ccccc1CC(=O)N1CCN(S(=O)(=O)c2cccs2)CC1 | - | - | 16 | - | - | - | - | -
COc1cccc(NC(=O)c2ccc(CN3CCN(c4ccccc4)CC3)cc2)c1 | - | - | 33 | - | - | - | - | 60
COc1ccc(NC(=O)CSCC(=O)Nc2cccc3ncccc23)cc1 | - | - | - | - | - | - | . | .
SMILES | VLA-4 inh | JMJD2C inh | HTR2A ag | Granule exo inh | MEX-5 binding | V-ATPase pH | OPRM1 ag | HTR2A ag conf
CNc1sc(C(=O)c2ccc(F)cc2)c(N)c1-c1nc2ccccc2s1 | - | - | - | - | - | - | . | .
Cc1nnc(SCC(=O)c2ccc([N+](=O)[O-])cc2)s1 | - | - | 15 | - | - | - | 0.5 | -
Cn1c(=S)[nH]c2c(c1=O)C(C)(C)Cc1ccccc1-2 | - | - | - | - | - | - | . | .
COc1cc(NC(=O)C2CC(c3ccccc3Cl)=NO2)cc(OC)c1OC (stereo not given) | - | - | 18 | - | - | - | - | -
O=C(COc1ccc2c3c(c(=O)oc2c1)CCC3)Nc1ccccn1 | - | - | - | - | . | - | . | .
CC(C)(C)C(=O)n1nc(-c2ccccc2)oc1=O | - | - | 16 | - | - | - | - | -
CCN1CCN(C(=S)Nc2cccc([N+](=O)[O-])c2)CC1 | - | - | 25.6 | - | - | - | - | -
CS(=O)c1ccc(-n2c(=O)n(Cc3ccccc3)c(=O)c3[nH]cnc32)cc1 (stereo not given) | - | - | - | - | - | - | . | .
O=C(O)c1ccc(S(=O)(=O)N2CCC3(CC2)CC(=O)c2ccccc2O3)cc1 | - | - | 19 | - | - | - | - | -
CC(=O)c1ccc(N(CC(=O)NC2CCCC2)C(=O)CNC(=O)c2cccs2)cc1 | - | - | - | - | - | - | . | .
CCOC(=O)c1nn(-c2ccccc2)c2nc(-c3ccc(OC)cc3)c(C#N)c(=O)n12 | - | . | 19 | - | - | - | 0.6 | -
Cc1c(Cc2ccc3c(c2)OCO3)sc(NC(=O)c2ccccc2)c1C(N)=O | - | - | 15 | - | - | - | - | -
CCOC(=O)NC(=O)COC(=O)CNC(=O)c1cccc(OC)c1 | - | - | 20 | - | - | - | - | -
Cc1ccc(C)c(NC(=O)C2CCCN(S(=O)(=O)c3cccnc3)C2)c1 (stereo not given) | - | - | - | - | - | - | . | .
CCOc1cc(C(=O)NCC(=O)N/N=C/c2sccc2C)cc(OCC)c1OCC | - | - | 17 | - | - | - | - | -
Cc1ccccc1-n1c(SC(C)C(=O)NCC2CCCO2)nnc1-c1ccncc1 (stereo not given) | . | . | 15.2 | - | . | - | - | -
C(=C\c1ccccc1)/CN1CCN(C(c2nnnn2-c2ccc3c(c2)OCCO3)C2CC2)CC1 (stereo not given) | . | . | 14.8 | - | . | . | - | 51.2
Cc1ccc(C(=O)NCCNC(=O)CN2CCOCC2)cc1 | - | - | 15 | - | - | - | - | -
CCNc1c2c3c(cccc3n(C)c1=O)C(=O)c1ccccc1-2 | - | - | . | . | ? | . | . | .
O=C(NCc1ccc(F)cc1)Nc1nnc([C@H]2C[C@H](O)[C@@H](CO)O2)s1 | . | . | - | - | . | . | . | .
COC(=O)C1=C(C)NC(=O)CC1c1cccc(Cl)c1Cl (stereo not given) | - | - | 24 | - | - | - | - | -
COc1ccccc1CC(=O)NNC(=O)c1cccs1 | - | - | 15 | - | - | - | - | -
COCCN1CCN(C(=O)c2cc(COc3cncc(Cl)c3)on2)CC1 | - | - | - | - | - | - | . | .
N#Cc1c(-c2ccc(Cl)cc2)ccnc1N1CCOCC1 | - | - | - | - | - | - | . | .
